Measured values: PubChem BioAssay (NCATS)
Active and inactive are the calls of the source.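 How the source made its calls, unless noted: active means compounds whose dose series gives a full or clear partial fitted curve of increased nuclear translocation; inconclusive means weak partial curve or effect only at the top dose; inactive means no dose-dependent translocation response.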

biological target: Glucocorticoid receptor (Homo sapiens) (UniProt P04150); test: GR-GFP Redistribution (AID 450); conditions: U2OS GR-GFP nuclear translocation, laser cytometry, 2 h
Sequence (P04150 whole entry, looked up, the tested form may be a part): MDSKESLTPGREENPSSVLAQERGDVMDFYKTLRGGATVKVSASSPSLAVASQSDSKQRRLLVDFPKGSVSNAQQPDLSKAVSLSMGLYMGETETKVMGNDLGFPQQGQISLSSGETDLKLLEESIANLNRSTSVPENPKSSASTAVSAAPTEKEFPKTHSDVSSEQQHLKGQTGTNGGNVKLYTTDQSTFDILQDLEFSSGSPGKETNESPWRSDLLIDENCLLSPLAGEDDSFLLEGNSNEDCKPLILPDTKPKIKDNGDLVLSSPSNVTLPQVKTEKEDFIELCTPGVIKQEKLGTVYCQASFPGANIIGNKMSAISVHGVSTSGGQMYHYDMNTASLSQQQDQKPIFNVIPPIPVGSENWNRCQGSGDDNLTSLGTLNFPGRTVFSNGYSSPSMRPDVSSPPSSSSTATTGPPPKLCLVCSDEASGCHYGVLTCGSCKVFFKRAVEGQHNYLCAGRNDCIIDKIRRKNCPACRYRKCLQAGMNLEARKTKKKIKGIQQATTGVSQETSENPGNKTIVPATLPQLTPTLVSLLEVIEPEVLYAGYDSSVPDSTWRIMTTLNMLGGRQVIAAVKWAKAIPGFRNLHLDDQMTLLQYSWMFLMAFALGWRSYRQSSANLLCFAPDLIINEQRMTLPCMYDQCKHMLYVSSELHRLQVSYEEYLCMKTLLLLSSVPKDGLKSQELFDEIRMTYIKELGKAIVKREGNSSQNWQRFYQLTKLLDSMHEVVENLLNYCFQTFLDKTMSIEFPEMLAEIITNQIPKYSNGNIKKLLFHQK
Potency means the concentration at half of the fitted maximal effect.

Potency, inactive:
COCCNc1ncnc2ccc(-c3ccccc3OC)cc12 > 46 µM
CS(=O)(=O)Nc1cccc(-c2nc(Nc3ccncc3)c3ccccc3n2)c1 > 46 µM
O=c1c(CCc2ccccc2)nc2cnc(N3CCNCC3)nc2n1Cc1cccs1 > 9.22 µM
COc1ccc(Oc2ncc3nc(-c4ccc(F)cc4)c(=O)n(C[C@H]4CCCO4)c3n2)cc1 > 9.22 µM
COCCn1c(=O)c(CCc2ccccc2)nc2cnc(Oc3ccccc3)nc21 > 9.22 µM
CN(C)c1ncc2nc(-c3ccccc3)c(=O)n(C)c2n1 > 9.22 µM
CN(C)c1ccc(-c2cncnc2NCCN2CCOCC2)cc1 > 46 µM
COc1ccc(-c2nc3cnc(N4CCN(C)CC4)nc3n(CCc3ccccc3)c2=O)cc1 > 9.22 µM
CCNc1ncc2nc(CCc3ccccc3)c(=O)n(Cc3cccc(OC)c3)c2n1 > 9.22 µM
CN(Cc1ccco1)c1ncnc2ccc(-c3cccc(NS(C)(=O)=O)c3)cc12 > 46 µM
CN(C)c1nc(-c2cccc(C#N)c2)nc2ccccc12 > 46 µM
CN1CCN(c2ncnc3ccc(-c4cccc(C#N)c4)cc23)CC1 > 46 µM
COc1cccc(-c2ccc3ncnc(N4CCNCC4)c3c2)c1 > 46 µM
O=c1c(CCc2ccccc2)nc2cnc(Nc3ccccc3)nc2n1C[C@H]1CCCO1 > 9.22 µM
CN(C)c1ccc(-c2cc(N(C)Cc3ccco3)ncn2)cc1 > 46 µM
COc1ccccc1CNc1ccnc(-c2cccnc2)n1 > 46 µM
CN(C)c1ncnc2ccc(-c3cccc(NS(C)(=O)=O)c3)cc12 > 46 µM
CN1CCN(c2ncnc3ccc(-c4ccccc4C(F)(F)F)cc23)CC1 > 46 µM
COc1ccc2[nH]cc(CCNc3ncncc3-c3ccccc3OC)c2c1 > 46 µM
COCCn1c(=O)c(-c2ccccc2)nc2cnc(Oc3cccc(Cl)c3)nc21 > 9.22 µM
COc1ccccc1-c1ccc2ncnc(N3CCNCC3)c2c1 > 46 µM
O=c1c(CCc2ccccc2)nc2cnc(Oc3ccccc3)nc2n1C1CC1 > 9.22 µM
Cn1c(=O)c(-c2ccc(Cl)cc2)nc2cncnc21 > 9.22 µM
COc1ccccc1-c1nccc(NCc2cccs2)n1 > 46 µM
CCNc1ncc2nc(CCc3ccccc3)c(=O)n(CCC#N)c2n1 > 9.22 µM
COc1ccc2[nH]cc(CCNc3cc(-c4cccc(C#N)c4)ncn3)c2c1 > 46 µM
CN(C)c1ncc2nc(CCc3ccccc3)c(=O)n(CCC#N)c2n1 > 9.22 µM
COc1ccccc1-c1ccc2ncnc(N3CCOCC3)c2c1 > 46 µM
COc1ccccc1CNc1cc(-c2ccccc2CN(C)C)ncn1 > 46 µM
Cc1cnc(CNc2ncnc3ccc(-c4ccccc4C)cc23)cn1 > 46 µM

biological target: Glucocorticoid receptor (Homo sapiens) (UniProt P04150); test: GR-EFC Redistribution (AID 451; calls by dose curve); conditions: CHO-K1 GR-EFC translocation, beta-gal luminescence, 2 h
How it was run: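 CHO-K1 cells expressing nuclear EA and GR-ED fragments of b-gal; compounds titrated up to 46 uM final, 2 h at 37 C. GR nuclear translocation read as complemented b-gal luminescence after 1 h RT detection.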

Potency, inactive:
COCCNc1ncnc2ccc(-c3ccccc3OC)cc12 > 46 µM
O=c1c(-c2cccc(F)c2)nc2cncnc2n1Cc1ccc(F)cc1 > 46 µM
CS(=O)(=O)Nc1cccc(-c2nc(Nc3ccncc3)c3ccccc3n2)c1 > 46 µM
O=c1c(CCc2ccccc2)nc2cnc(N3CCNCC3)nc2n1Cc1cccs1 > 46 µM
COCCn1c(=O)c(CCc2ccccc2)nc2cnc(Oc3ccccc3)nc21 > 46 µM
CN(C)c1ncc2nc(-c3ccccc3)c(=O)n(C)c2n1 > 46 µM
COc1ncc2nc(-c3ccccc3)c(=O)n(CCc3ccccc3)c2n1 > 46 µM
COc1ccccc1CNc1cc(-c2cccnc2)ncn1 > 46 µM
CCNc1ncc2nc(CCc3ccccc3)c(=O)n(Cc3cccc(OC)c3)c2n1 > 46 µM
CN(Cc1ccco1)c1ncnc2ccc(-c3cccc(NS(C)(=O)=O)c3)cc12 > 46 µM
CN(C)c1nc(-c2cccc(C#N)c2)nc2ccccc12 > 46 µM
COc1cccc(Nc2ncc3ncc(=O)n(Cc4ccc(F)cc4)c3n2)c1 > 46 µM
COc1ccccc1CNc1ccnc(-c2cccc(NS(C)(=O)=O)c2)n1 > 46 µM
COc1cccc(-c2ccc3ncnc(N4CCNCC4)c3c2)c1 > 46 µM
N#CCCn1c(=O)c(-c2ccc(Cl)cc2)nc2cnc(N3CCOCC3)nc21 > 46 µM
CN(C)c1ccc(-c2cc(N(C)Cc3ccco3)ncn2)cc1 > 46 µM
COc1ccccc1CNc1ccnc(-c2cccnc2)n1 > 46 µM
CN1CCN(c2ncnc3ccc(-c4ccccc4C(F)(F)F)cc23)CC1 > 46 µM
COCCn1c(=O)c(-c2ccccc2)nc2cnc(Oc3cccc(Cl)c3)nc21 > 46 µM
Cc1cnc(CNc2ncnc3ccc(-c4ccc(N(C)C)cc4)cc23)cn1 > 46 µM
COc1ccc(Oc2ncc3nc(-c4cc(F)cc(F)c4)c(=O)n(C4CC4)c3n2)cc1 > 46 µM
O=c1c(CCc2ccccc2)nc2cnc(Oc3ccccc3)nc2n1C1CC1 > 46 µM
COc1ccccc1-c1nccc(NCc2cccs2)n1 > 46 µM
COc1ccc2[nH]cc(CCNc3cc(-c4cccc(C#N)c4)ncn3)c2c1 > 46 µM
COc1ccccc1-c1ccc2ncnc(N3CCOCC3)c2c1 > 46 µM
COc1ccccc1CNc1cc(-c2ccccc2CN(C)C)ncn1 > 46 µM
Cc1cnc(CNc2ncnc3ccc(-c4ccccc4C)cc23)cn1 > 46 µM
